Source: PubChem BioAssay (National Center for Advancing Translational Sciences (NCATS))
A selection: hits, their analogues and other compounds. The true share with any hit is near 2.7%.
NTMT1 inhibitor = blocks human N-terminal methyltransferase 1 activity | Q9BV86 | NTMT1 MTase-Glo SAH luminescence, purified enzyme | Potency, µM (series often up to 114 µM), for inactives: at the highest dose activity change, negative = inhibition, most hits filed as inhibitors | 2.5% of 59,000 active | AID 1645870;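 note: plate controls were DMSO vehicle for no effect and no enzyme for full effect; nearly all actives have a fitted effect of over 65% in size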
HTT promoter inh = inhibits huntingtin promoter activity; 0.93% of 48,000 active; HEK293 HTT promoter firefly luciferase reporter, 24 h; Potency, µM (top dose mostly 57.5 µM), for the others: at the highest dose activity change, negative = inhibition, usual class: inhibitors; note: nearly all actives have a fitted effect of over 50% in size
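Firefly luciferase readout (Dual-Glo, 10 min RT) after 24 h, 37 °C compound exposure (final up to 57.5 uM) of HEK293 reporter cells cultured 24 h beforehand; PTC124 at 50 uM final as control inhibitor; activity scaled vehicle 0%, zero RLU -100%.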
GALC G270D act = raises human GALC G270D mutant activity in cells; 145M-Twi-hGALC-G270D cells (Twitcher mouse brain line with human GALC G270D), HMU-beta-Gal fluorescence, 48 h; Potency, µM (highest dose often 57.5 µM), usual class: activators; 0.1% of 45,000 active; note: 0% is about no effect; nearly all actives have a fitted effect of over 65% in size
Target sequence (P54803 whole entry G286D): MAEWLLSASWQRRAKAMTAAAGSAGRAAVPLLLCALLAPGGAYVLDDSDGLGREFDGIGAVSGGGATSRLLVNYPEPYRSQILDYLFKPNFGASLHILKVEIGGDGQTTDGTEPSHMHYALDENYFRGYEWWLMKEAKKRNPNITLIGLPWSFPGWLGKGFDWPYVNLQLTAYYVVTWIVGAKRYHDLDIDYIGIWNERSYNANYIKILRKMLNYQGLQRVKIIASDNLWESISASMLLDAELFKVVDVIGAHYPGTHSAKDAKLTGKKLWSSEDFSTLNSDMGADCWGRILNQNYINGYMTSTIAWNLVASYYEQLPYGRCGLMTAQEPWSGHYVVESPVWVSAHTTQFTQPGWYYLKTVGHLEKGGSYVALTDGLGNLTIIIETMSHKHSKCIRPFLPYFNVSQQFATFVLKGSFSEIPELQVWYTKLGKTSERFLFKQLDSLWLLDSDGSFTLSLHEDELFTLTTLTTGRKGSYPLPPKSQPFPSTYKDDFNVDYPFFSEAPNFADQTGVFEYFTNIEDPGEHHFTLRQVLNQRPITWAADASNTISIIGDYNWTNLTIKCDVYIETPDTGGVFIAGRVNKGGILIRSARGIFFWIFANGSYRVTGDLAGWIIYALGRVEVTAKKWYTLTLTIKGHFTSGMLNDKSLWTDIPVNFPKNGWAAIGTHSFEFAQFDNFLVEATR
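Fluorescence readout: HMU-β-gal cleavage by mutant GALC (0.1 mM final, citrate/phosphate pH 5.2 with 1 mg/mL taurocholate), stopped with carbonate/bicarbonate plus Triton X-100. Cells: murine Twitcher 145M-Twi expressing human G270D GALC; qHTS for activators.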
HTT-AS promoter = activates huntingtin-antisense promoter activity; Potency, µM (titrated, usually from 57.5 µM), without a hit: at the top dose activity change, positive = activation, actives largely listed as activators; HEK293 HTT-AS promoter firefly luciferase reporter, 24 h; response scale: percent change from vehicle, -100% = no light; AID 1508624; 0.24% of 48,000 active; note: nearly all actives have a fitted effect of over 55% in size
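HEK293 cells carrying firefly luciferase reporters were seeded at 2,500 per well in Opti-MEM and cultured for 24 h. They were then treated with compounds at up to 57.5 uM final for 24 h at 37 degrees C before Dual-Glo luminescence readout.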
Starred values were filed as active, the others as inactive; ! = repeats disagree; [ ] = dose if it differs, or a comment. Calls come from the whole dose curve; as a rule, active = well fitted curve in the direction sought with a large enough effect; inconclusive = small, poorly fitted or top-dose-only effect, or another doubt; inactive = no such curve, though single readings can be large; an effect the other way counts as inactive or inconclusive. Potency is the fitted concentration of half-maximal effect.

`O=C(COc1ccc(Br)cc1Cl)Nc1ncn[nH]1` gave NTMT1 inhibitor -6%, HTT promoter inh 72%, GALC G270D act inactive and HTT-AS promoter 8.9µM*.
For Cc1ccc(Cn2ccn(CC(=O)Nc3c(C)cc(C)cc3C)c(=O)c2=O)cc1 the results were NTMT1 inhibitor 50µM*, HTT promoter inh -22%, GALC G270D act inactive and HTT-AS promoter -16%.
O=C(NCCCNc1nc(Nc2cccc(NC(=O)N3CCCC3)c2)ncc1I)c1cccs1 was read as NTMT1 inhibitor 40µM*, HTT promoter inh inconclusive and HTT-AS promoter -46%.
Cc1ccc(NC(=O)Cc2ccc(-n3c(C)nc4cccnc43)cc2)c(Cl)c1 was read as NTMT1 inhibitor -2%, HTT promoter inh 8.9µM*, GALC G270D act inactive and HTT-AS promoter -41%.
Screening COc1cc(OC)cc(-c2cc3nc(C)c(CCC(=O)Nc4ccc(F)c(Cl)c4)c(C)n3n2)c1 returned NTMT1 inhibitor -16%, HTT promoter inh 1.6µM*, GALC G270D act inactive and HTT-AS promoter -83%.
For CC(C)C(C(=O)N1CCCC1C(=O)O)N(C)C(=O)C(O)Cc1ccccc1 (stereo unspecified) the results were NTMT1 inhibitor -4%[29.8 µM].
`COc1cc(NC(=O)CCc2c(C)nc3cc(-c4ccccc4)nn3c2C)cc(OC)c1OC` gave NTMT1 inhibitor -11%, HTT promoter inh 4µM*, GALC G270D act inactive and HTT-AS promoter -69%.
For C/C(=C\C(=O)Nc1ccccc1C(=O)O)c1ccc2ccccc2c1 the results were NTMT1 inhibitor 28µM*.
For O=C(Nc1cc(Cl)cc(Cl)c1)c1ccc(F)c(S(=O)(=O)N2CCc3ccccc32)c1 the results were NTMT1 inhibitor 10%, HTT promoter inh inconclusive, GALC G270D act inactive and HTT-AS promoter -29%.
COc1cc(N2CCOCC2)ccc1Nc1ncc(F)c(Nc2ccccc2NS(C)(=O)=O)n1 was read as NTMT1 inhibitor 9%[57.5 µM].
Screening CCOC(=O)c1cnc2ccc(C)cc2c1Nc1ccc(N(CC)CC)cc1 returned NTMT1 inhibitor inconclusive, HTT promoter inh 25µM*, GALC G270D act inactive and HTT-AS promoter -81%.
CCOc1ccc(-c2cc(C(=O)N3CCN(c4ccc(C)cc4)C(C)C3)c3ccccc3n2)cc1 (stereo unspecified) was read as NTMT1 inhibitor 6%, HTT promoter inh 9%, GALC G270D act inactive and HTT-AS promoter 1.8µM*.
`CC(C)(C)c1ccc(C(=O)NCC(c2cccs2)S(=O)(=O)c2cccs2)cc1` (stereo unspecified) gave NTMT1 inhibitor -3%, HTT promoter inh inconclusive, GALC G270D act inactive and HTT-AS promoter -31%.
Screening Cc1cc(C(C#N)c2ccc(Cl)cc2)c(Cl)cc1NC(=O)c1cc(I)cc(I)c1O (stereo unspecified) returned NTMT1 inhibitor 18µM*!, HTT promoter inh inconclusive, GALC G270D act inactive and HTT-AS promoter -93%.
Cc1ccc(C(=O)Nc2ccc3c(c2)N(C)C(=O)c2ccccc2S3)cc1F was read as NTMT1 inhibitor -7%, HTT promoter inh 13µM*, GALC G270D act inactive and HTT-AS promoter -52%.
`CCCOc1ccccc1C(=O)Nc1nc2c(s1)CCCC2` gave NTMT1 inhibitor 79µM*, HTT promoter inh -26%, GALC G270D act inactive and HTT-AS promoter -26%.
`COc1ccc(N2CCN(c3oc(/C=C/c4ccccc4OC)nc3C#N)CC2)cc1` gave NTMT1 inhibitor 89µM*, HTT promoter inh -2%, GALC G270D act inactive and HTT-AS promoter 2%.
`CC(C)c1c(C(=O)Nc2ccccc2)c(-c2ccccc2)c(-c2ccc(F)cc2)n1CC[C@@H](O)C[C@@H](O)CC(=O)O` gave NTMT1 inhibitor 35µM*!, HTT promoter inh 18%, GALC G270D act inactive and HTT-AS promoter -4%.
CCCN(CCC)CCCNC(=O)c1cc2c(=O)n(C)c3ccccc3c2s1 was read as NTMT1 inhibitor 50µM*, HTT promoter inh 19%, GALC G270D act inactive and HTT-AS promoter 0%.
`Cc1noc2ncnc(N3CCN(c4ccccc4F)CC3)c12` gave NTMT1 inhibitor -7%, HTT promoter inh inconclusive, GALC G270D act inactive and HTT-AS promoter -26%.
Screening O=C(C1CCN(c2ncnc3c2nc2n3CCCCC2)CC1)N1CCN(c2cccc(Cl)c2)CC1 returned NTMT1 inhibitor -9%, HTT promoter inh inconclusive, GALC G270D act inactive and HTT-AS promoter -48%.
Cc1ccc(CN(C(=O)c2ccccc2F)c2ccccn2)o1 was read as NTMT1 inhibitor inconclusive, HTT promoter inh -1%, GALC G270D act inactive and HTT-AS promoter 9%.
For O=C(/C=C/c1ccc(O)cc1)O[C@H]1[C@H](OC2CCCCC2O)O[C@H](CO)[C@@H](O)[C@@H]1O (stereo partly specified) the results were NTMT1 inhibitor -6%[29.8 µM].
`CCOC(=O)NNc1ccc(N(CC)CC(C)O)nn1` (stereo unspecified) gave NTMT1 inhibitor 28µM*, HTT promoter inh 13%, GALC G270D act inactive and HTT-AS promoter -2%.
Screening COc1ccc(NC(=O)CCc2c(C)nc3cc(-c4cccc(F)c4)nn3c2C)cc1Cl returned NTMT1 inhibitor 23%, HTT promoter inh 2.2µM*, GALC G270D act inactive and HTT-AS promoter -66%.
Screening COC(=O)c1ccc(O)c2ncccc12 returned NTMT1 inhibitor 4%.
Screening O=C(Nc1ccc(Br)cc1)c1cccc(S(=O)(=O)N2CCc3ccccc32)c1 returned NTMT1 inhibitor 12%, HTT promoter inh 25µM*, GALC G270D act inactive and HTT-AS promoter -57%.
Screening O=C(O)c1cccc(CN2C(=O)/C(=C(\c3ccccc3)c3ccc(Cl)cc3)c3ccccc32)c1 returned NTMT1 inhibitor 28µM*.
For CC(C)c1ccc(Nc2ncnc3c2nc2n3CCCC2)cc1 the results were NTMT1 inhibitor 79µM*, HTT promoter inh -19%, GALC G270D act inactive and HTT-AS promoter inconclusive.
`CCc1ccc(NC(=O)c2oc3c(c2C)-c2[nH]ncc2CC3)cc1` gave NTMT1 inhibitor inconclusive, HTT promoter inh 80%, GALC G270D act inactive and HTT-AS promoter inconclusive.
For C[C@@H]1O[C@@H](O[C@H]2[C@H](O)[C@@H](O)[C@H](OC(=O)[C@]34CCC(C)(C)C[C@H]3C3=CCC5[C@@]6(C)CC[C@H](O[C@@H]7O[C@H](C(=O)O)[C@@H](O)[C@H](O)[C@H]7O)C(C)(C)C6CC[C@@]5(C)[C@]3(C)CC4)O[C@@H]2CO)[C@H](O)[C@H](O)[C@H]1O (stereo partly specified) the results were NTMT1 inhibitor -7%[12.6 µM].
COc1ccc(C(=O)N2CCN(C(=O)/C=C/c3ccc(Br)cc3)CC2)cc1 was read as NTMT1 inhibitor 10%.
